# Results published in PubChem BioAssay (NCATS).
# Active and inactive are the calls of the source. The call rests on the fitted dose curve; in most records, active means well fitted curve in the direction sought with a large enough effect; inconclusive means small, poorly fitted or top-dose-only effect, or effect the other way, or another doubt; inactive means no such curve, though single readings can be large or run the other way. Residues, ends and D or L forms follow the SMILES beside them. *: point of attachment. Cbz = O=C(OCc1ccccc1)*
# Target: Beta-2 adrenergic receptor (Homo sapiens) (UniProt P07550)
# Sequence (P07550 whole entry, looked up): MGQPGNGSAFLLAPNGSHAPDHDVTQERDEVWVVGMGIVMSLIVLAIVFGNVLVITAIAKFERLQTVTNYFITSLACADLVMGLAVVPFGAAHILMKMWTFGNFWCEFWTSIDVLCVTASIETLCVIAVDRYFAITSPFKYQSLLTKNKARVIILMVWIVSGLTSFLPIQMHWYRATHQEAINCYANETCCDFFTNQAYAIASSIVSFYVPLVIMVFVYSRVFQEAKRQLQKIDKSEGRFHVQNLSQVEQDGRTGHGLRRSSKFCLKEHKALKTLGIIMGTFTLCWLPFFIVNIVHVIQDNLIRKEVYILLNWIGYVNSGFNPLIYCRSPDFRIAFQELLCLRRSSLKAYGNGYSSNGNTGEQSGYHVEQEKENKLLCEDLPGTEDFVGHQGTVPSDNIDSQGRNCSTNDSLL
# Assay: qHTS validation assay of beta-arrestin-biased ligands of beta2-adrenergic receptor (AID 485366)
# Settings: cell-based beta-arrestin recruitment to ADRB2, qHTS; series mostly up to 46.1 µM
# Excerpt: NIH Molecular Libraries Probe Production Network [MLPCN]
# NIH Chemical Genomics Center [NCGC]
# PI: Bryan Roth and Bob Lefkowitz
# The concept of biased agonism is an emerging concept of molecular pharmacology which proposes that seven transmembrane receptors (7TMRs) or G protein-coupled receptors (GPCRs), exist in multiple signaling conformations and complexes and that ligands (either agonists or antagonists) can induce signaling biased responses for distinct signal transduction cascades.
# Furthermore, accumulating evidence over the last decade has drawn attention to a novel function of beta-arrestins as signal transducers that scaffold various signaling molecules upon activation of 7TMRs. […] This beta-arrestin-biased signaling presumably leads to distinct physiological outcomes from those by G protein activation.
# Additionally, the active receptor conformations which […] on this beta-arrestin signaling are likely different from those activating G protein signaling
# The goal of this screening project will be to discover and optimize novel beta-arrestin-biased ligands for beta2-AR signaling. A luminescent cell-based assay for beta2-AR-mediated agonism, known as the Tango assay, has been validated in which ligand binding of a recombinant beta2-AR and subsequent recruitment of a recombinant beta-arrestin lead to the release of the transcriptional activator tTA, which upregulates transcription of a tTA-responsive luciferase gene. […] Compounds were screened as a concentration-titration series that ranged from 46 microM to 0.6 nM.
# NCGC Assay Protocol Summary:
# Tango cells were dispensed into white, solid, tissue-culture-treated 1536-well plates at 1500 cells/well in DMEM, containing 1% fetal bovine serum (FBS). Then, 23 nL of compounds or DMSO were delivered to each well using a pin tool. Plates were incubated at 37 degrees C, 5% CO2 for 18 hr. Then 2.5 uL luminescent substrate mix (in-house prepared: 150 mM Tris-Cl, pH 7.6, 3 mM MgCl2, 1% Triton X-100, 5 mM DTT, 0.5 mM CoA, 0.15 mM ATP, 0.44 mM D-luciferin, final concentrations) was added to each well. Plates were then incubated for 15 minutes at room temperature, and subsequently measured on a ViewLux plate reader for luminescent signal using a clear filter with a 10 second exposure and 2x binning. The %Activity was determined from the corrected luminescence values.
# Concentration-response curves were fitted to the signals arising from the resulting luminescence. The concentration-effect curves were then classified based on curve quality (r2), response magnitude and degree of measured activity, and compounds were subsequently categorized based on their curve class.
# Keywords: biased agonism, beta2-AR, beta-arrestin, GPCR, 7TMR, Tango, luminescence, MLSMR, MLPCN, NIH Roadmap, qHTS, NCGC
row,Compound,outcome
1,COc1ccc2c(c1)c(CC(=O)O)c(C)n2C(=O)c1ccccc1,inactive
2,Cc1nc2c(OCc3ccccc3)cccn2c1CC#N,inactive
3,CC(C)[C@H](NC(=O)OCc1ccccc1)C(=O)N[C@H](C=O)Cc1ccccc1 (Cbz-Val-Phe-aldehyde),inactive
4,N[C@H](C(=O)O)[C@H]1C[C@@H]1C(=O)O,inactive
5,Cc1cc(Cn2cnc3c2C[C@@H](C(=O)O)N(C(=O)C(c2ccccc2)c2ccccc2)C3)ccc1N,inactive
6,CC[C@H](NC(=O)c1c(C)c(-c2ccccc2)nc2ccccc12)c1ccccc1,inactive
7,O=C(O)CCC(=O)N1CCCC1C(=O)O (stereo not given),inactive
8,N#Cc1cc([N+](=O)[O-])c2sc(C(N)=O)[n+]([O-])c2c1,inactive
9,CNc1ncnc2c1ncn2[C@H]1C[C@H](OP(=O)(O)O)[C@@H](COP(=O)(O)O)O1,inactive
10,N[C@@H](CS(=O)O)C(=O)O,inactive
11,NCCCNCCCCNCCCN,inactive
12,CC(/C=C/c1cccc(Oc2ccc(F)cc2)c1)N(O)C(N)=O (stereo not given),inactive
13,COc1cc2c(CCNC(C)=O)c[nH]c2cc1O,inactive
14,O=C(O)C1=CCNCC1,inactive
15,NOCC(=O)O,inactive
16,CN(C)S(=O)(=O)c1ccc2c(c1)/C(=C/c1cc3c([nH]1)CCCC3)C(=O)N2,inactive
17,COC(=O)[C@H](NC(=O)c1cc(-c2ccccc2)nc2ccccc12)c1ccccc1,inactive
18,CC(N)(C(=O)O)c1ccc(C(=O)O)cc1 (stereo not given),inactive
19,CN1Cc2sccc2C(c2ccc(O)c(O)c2)C1 (stereo not given),inactive
20,Nc1ccc2c3c(cccc13)C(=O)NC2=O,inactive

row,Compound,outcome
1,c1ccc(C2CN3CCSC3=N2)cc1 (stereo not given),inactive
2,CCn1c(=O)[nH]c2cc(Cl)c(Cl)cc21,inactive
3,COc1ccc(C(=O)NCc2cccnc2)cc1C(=O)NCc1cccnc1,inactive
4,CC1=C(/C=C/C(C)=C/C=C/C(C)=C\C(=O)O)C(C)(C)CCC1,inactive
5,NCC(O)(CS(=O)(=O)O)c1ccc(Cl)cc1 (stereo not given),inactive
6,O=C(O)C1=CC(=C(c2ccc(O)c(C(=O)O)c2)c2ccc(O)c(C(=O)O)c2)C=CC1=O,inactive
7,CC1CCN(CC[C@H]2CCCN2S(=O)(=O)c2cccc(O)c2)CC1,inactive
8,OC1(c2ccc(Cl)cc2)CCN(Cc2c[nH]c3ccccc23)CC1,inactive
9,Cc1nc(N=Nc2cc(S(=O)(=O)O)c3cc([N+](=O)[O-])cc(S(=O)(=O)O)c3c2)c(COP(=O)(O)O)c(C=O)c1O,inactive
10,N[C@@H](CCC(=O)N[C@H](CSN=O)C(=O)NCC(=O)O)C(=O)O,inactive
11,Nn1nnc2ccccc21,inactive
12,COc1cc(CNC(=O)CCCCCCC(C)C)ccc1O,inactive
13,CN1CCN(c2nc3cc(C(F)(F)F)ccc3n3cccc23)CC1,inactive
14,c1ccc2nc(C3=NCCN3)ccc2c1,inactive
15,CCN(CC)CCOC(=O)c1cc(Cl)c(N)cc1OC,inactive
16,NC(N)=NC(N)=Nc1ccccc1,inactive
17,COCc1nc2c([nH]1)c(=O)n(C)c(=O)n2CC(C)C,inactive
18,CC(C)C[C@H](NC(=O)[C@H](O)[C@H](N)Cc1ccccc1)C(=O)O,inactive
19,COc1ccc(CCn2nnnc2C2(c3ccc(C)cc3)CC2)cc1,inactive
20,Cc1cccc(C)c1OCC(N)C(C)C (stereo not given),inactive
